# Sampled rows, rich in hits. Any-hit rate of the full collection: about 2.9%.
# EBNA-1 inhibitor = EBNA-1 DNA-binding inhibitors, primary screen, biochemical, fluorescence polarization. AID 1950, 2009. inhibition, % at 14.8 µM. actives 0.34% (n = 300,000); in the data active means inhibition above about 28%
# rCAG binder = binders of r(CAG) RNA repeats, primary screen, biochemical, fluorescence; r(CAG) RNA repeat, TO-PRO-1 dye displacement fluorescence; inhibition, % at 3 µM; actives 1.3% (n = 370,000); AID 651821, 2012;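 active means inhibition above the plate cutoff, the mean of all test compounds on that plate plus 3 SD, cut at about 35% in these data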;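 further: 0% = DMSO alone and 100% = 100 µM mitoxantrone as full dye displacement; higher means more dye released from RNA so lower well fluorescence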
# PAFAH2 FP inh = PAFAH2 enzyme inhibitors, primary screen, biochemical, fluorescence polarization, human; Platelet-activating factor acetylhydrolase 2, cytoplasmic (Homo sapiens), Q99487; recombinant PAFAH2, FP-rhodamine activity probe; inhibition, % at 3.39 µM; actives 0.99% (n = 340,000);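 active means inhibition above the mean over all tested compounds plus 3 SD, cut at about 30% in these data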;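 further: inhibitors block probe labeling of enzyme so polarization drops; 0% = enzyme with DMSO and 100% = wells lacking PAFAH2 protein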
# PAFAH1B3 inh = PAFAH1B3 enzyme inhibitors, primary screen, biochemical, fluorescence polarization, human; Platelet-activating factor acetylhydrolase IB subunit alpha1 (Homo sapiens), Q15102; inhibition, % at 3.39 µM; recombinant PAFAH1B3, FP-rhodamine probe; actives 0.28% (n = 340,000); AID 492972, 2010;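 active means inhibition above the screen-wide average of all tested compounds plus 3 SD, cut at about 25% in these data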;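 further: 0% = enzyme with DMSO only and 100% = wells lacking PAFAH1B3 protein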
# ZTA DNA inh = blocks Epstein-Barr virus ZTA, an EBNA-1 counter-screen; P03206; ZTA-DNA binding, fluorescence polarization; inhibition, % at 11 µM; actives 0.15% (n = 320,000); in the data active means inhibition above about 33%
# Target sequence (P03206 whole entry, looked up): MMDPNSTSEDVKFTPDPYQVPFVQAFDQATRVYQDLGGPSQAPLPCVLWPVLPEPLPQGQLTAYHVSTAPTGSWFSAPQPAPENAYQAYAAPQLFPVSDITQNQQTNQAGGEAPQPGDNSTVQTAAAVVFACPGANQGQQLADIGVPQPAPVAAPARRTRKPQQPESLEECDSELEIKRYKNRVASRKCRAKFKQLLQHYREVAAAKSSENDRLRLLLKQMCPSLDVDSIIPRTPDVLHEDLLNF
# PAFAH1B2 FP inh = PAFAH1B2 enzyme inhibitors, primary screen, biochemical, fluorescence polarization, human; AID 492953, 2010; inhibition, % at 3.39 µM; recombinant PAFAH1B2, FP-rhodamine activity probe; Platelet-activating factor acetylhydrolase IB subunit alpha2 (Homo sapiens), P68402; actives 1.2% (n = 340,000);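 active means inhibition above the mean of all tested compounds plus 3 SD, cut at about 24% in these data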;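 further: 0% = enzyme with DMSO and 100% = wells lacking PAFAH1B2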
# Target sequence (P68402 whole entry, looked up): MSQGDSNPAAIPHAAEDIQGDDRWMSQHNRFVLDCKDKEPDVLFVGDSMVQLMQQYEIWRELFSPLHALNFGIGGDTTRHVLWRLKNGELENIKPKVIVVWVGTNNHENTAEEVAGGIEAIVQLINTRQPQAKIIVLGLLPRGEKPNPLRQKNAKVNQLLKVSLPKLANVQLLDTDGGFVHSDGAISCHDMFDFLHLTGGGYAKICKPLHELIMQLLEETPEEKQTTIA
# * hit, by the source's call; / = no result given.
SMILES,EBNA-1 inhibitor,rCAG binder,PAFAH2 FP inh,PAFAH1B3 inh,ZTA DNA inh,PAFAH1B2 FP inh
CC(C)c1ccc(N2C(=O)CC(Sc3nc4ccccc4o3)C2=O)cc1 (stereo unspecified),0,8,-8,10,-7,26*
N#CCC(=O)Nc1ccc(C(=O)OCC(=O)c2c[nH]c3ccccc23)cc1,/,19,-11,-20,/,-11
Cc1nc(N)nc(N)c1/C=C/C(C)(C)c1ccc(Cl)cc1,/,3,6,0,/,42*
O=S(=O)(NCCCc1ccccc1)c1ccc(Cl)cc1,-4,-2,8,1,-6,26*
Cc1ccc2oc(-c3ccc(C)c(NC(=O)Cc4cccs4)c3)nc2c1,-6,4,-7,-7,-3,5
COC(=O)C1CN(Cc2ccc(F)cc2)CCS(=O)(=O)N1Cc1cn(Cc2ccc(C)cc2)nn1 (stereo unspecified),/,2,/,/,/,/
CCOc1cc(/C=C2\C(=O)ON=C2c2ccccc2)ccc1OC,7,4,5,7,3,11
O=C(NC1CCCC1)C(C1CC1)n1c(-c2ccnc3ccccc23)nc2ccccc21 (stereo unspecified),/,2,/,/,/,/
Nn1c(SCC(=O)Nc2ccc(Br)cn2)nnc1-c1n[nH]c2c1CCC2,/,4,/,/,/,/
O=C(NCCc1ccc(Cl)cc1)c1ccc2ccccc2n1,-4,-4,8,2,3,25*
O=C(CCSc1ccc(Cl)cc1)c1ccco1,-22,-2,3,-1,-13,28*
CC(CCN1CCC(C(O)(c2ccccc2)c2ccccc2)CC1)Oc1ccc(C#N)cc1F (stereo unspecified),/,4,/,/,/,/
Cc1ccc2c(c1C)-c1c(ccc(C)c1C)C(=O)C2=O,/,3,31*,70*,/,15
CC(=O)NS(=O)(=O)c1ccc(NC(=O)CC23CC4CC(CC(Br)(C4)C2)C3)cc1,-2,6,-5,5,-9,25*
CC1CCCC(NC(=O)c2cccc(S(=O)(=O)NCc3ccccc3)c2)C1C (stereo unspecified),/,1,1,0,-2,30*
Cc1nnc(SCC(=O)Nc2ccccc2C(=O)NC2CC2)s1,4,1,-8,4,6,0
COc1cccc(NC(=O)COC(=O)/C=C/c2ccc(Cl)cc2Cl)c1,39*,8,6,1,9,0
CCOC(=O)c1cc2c(N)c(C(=O)c3ccc(Br)cc3)sc2[nH]c1=O,8,11,32*,12,13,32*
CC1CCN(CC(=O)Nc2ccc(S(=O)(=O)N3CCC(C)CC3)cc2)CC1,5,-7,-4,8,7,29*
Cc1ccc(COc2ccc(/C=N/O)cc2)cc1,5,0,1,1,-2,33*
Nc1cccc2c(O)cccc12,-14,4,44*,35*,1,17
Cc1ccc(S(=O)(=O)n2ccc3c(OCCOCCSCC(NC(=O)OC(C)(C)C)C(=O)O)cccc32)cc1 (stereo unspecified),7,48*,1,2,5,81*
O=C(NCCSCc1ccc(Cl)cc1)c1cccs1,-5,-2,1,12,-10,25*
CC1(C)C(=O)OC(c2cccn2-c2ccc([N+](=O)[O-])cc2)C(C)(C)C1=O (stereo unspecified),-7,-1,0,9,2,10
O=C(O)CSc1cc(NS(=O)(=O)c2ccc(Cl)cc2)c2ccccc2c1O,3,37*,36*,52*,11,51*
SMILES,EBNA-1 inhibitor,rCAG binder,PAFAH2 FP inh,PAFAH1B3 inh,ZTA DNA inh,PAFAH1B2 FP inh
CC1Cc2ccccc2N1C(=O)COC(=O)CSc1ccc(F)cc1 (stereo unspecified),1,-4,1,-5,11,26*
O=C(NCCc1ccc(Cl)cc1)C1CCC(=O)N1Cc1ccc(F)cc1 (stereo unspecified),10,-2,10,1,-6,28*
CCC(Sc1nc(C)cc(=O)[nH]1)C(=O)Nc1sc2c(c1C#N)CCCC2 (stereo unspecified),10,55*,7,1,16,8
COCCNC(=O)c1onc(CSc2ccc(Cl)cc2)c1C(=O)O,6,5,10,6,1,28*
CCCN1C(=O)/C(=C/c2c(NCCCOC(C)C)nc3c(C)cccn3c2=O)SC1=S,-2,/,-9,4,-2,-5
Oc1ccc(/C=N/N(c2ccccc2)c2ccccc2)cc1O,-7,29,-5,4,0,1
O=C(Nc1cccc(C(F)(F)F)c1)OC1CCC12CCC(c1ccccc1)CC2 (stereo unspecified),/,5,/,/,/,/
CCOc1ccc(C(=O)OCC(=O)N2CCOCC2)cc1OCC,4,0,7,4,-15,2
O=C(NCCc1ccc(Cl)cc1)C(=O)c1c[nH]c2ccccc12,14,0,-14,-7,0,28*
CC(C)(C)n1cnc2cc(NCc3ccc(Br)cc3)ccc21,-8,-6,1,6,-3,34*
CC1CCN(S(=O)(=O)c2ccc(NC(=O)[C@@H]3CCCC[C@@H]3C(=O)O)cc2)CC1,-4,14,4,1,-10,48*
O=C(O)c1ccn2c(C(=O)c3ccccc3)c(-c3ccccc3)cc2c1,4,13,1,4,6,38*
CCCNC(=O)C1CC(=O)N(c2ccc(OCc3ccc(Cl)cc3)cc2)C1 (stereo unspecified),-3,-5,-3,0,-4,30*
CCOC(=O)Nc1sc2c(c1C#N)CCC(C)C2 (stereo unspecified),-14,/,4,0,4,1
O=C(CSc1nnc(COc2ccccc2)n1-c1ccccc1)Nc1ccc2c(c1)OCO2,/,3,/,/,/,/
Cn1cccc1C(=O)OCC(=O)Nc1ccc2c(c1)CCC2,-15,-1,62*,1,1,-1
O=C(NCc1cccnc1)C(=O)Nc1nc(C23CC4CC(CC(C4)C2)C3)cs1,4,1,23,8,0,33*
COc1ccc(/C=C2\C(=O)N(c3c(Cl)cc(Cl)cc3Cl)N=C2NC(=O)c2cccc([N+](=O)[O-])c2)cc1,8,/,22,8,10,3
O=S(=O)(NCCc1ccccn1)c1ccc(F)c(F)c1,-6,-4,5,2,-12,3
Nn1c(SCc2cccc3ccccc23)nnc1-c1cc(-c2ccc(F)cc2)n[nH]1,/,9,/,/,/,/
COc1ccc(S(=O)(=O)Oc2ccc(C(=S)N3CCOCC3)cc2OC)cc1,5,-1,-2,12,2,4
CC(=O)c1sc(NC(=O)CCS(=O)(=O)c2ccc(Cl)cc2)nc1C,-1,-5,-8,9,-6,6
Fc1ccc2cnc(-c3ccsc3)cc2c1,/,3,/,/,/,/
CN1C[C@]2(C=C3CCCCC3n3c(=O)n(-c4ccccc4)c(=O)n32)N(C(=O)OCc2ccccc2)C1=NC(=O)c1ccccc1 (stereo partly specified),/,4,/,/,/,/

# Assay outcomes deposited in PubChem BioAssay by The Scripps Research Institute Molecular Screening Center.
